D3 ag: D3 dopamine receptor (human) agonism; D3R DiscoveRx beta-arrestin cells, luminescence, 90 min; max activation, %; actives 0.58% (n = 410,000); AID 652048; in the data active means max activation above about 30%
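Agonist-mode cell screen: cells plated at 1500/well and incubated overnight at 37 °C, then exposed to library compounds for 90 min at 37 °C. Detection reagent was added for 30–60 min at room temperature, and luminescence was read.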
D1 PAM: human D1 dopamine receptor positive modulation. P21728. HEK293 TREx D1 cells, calcium flux, dopamine EC20 potentiation. potentiation, % at 10 µM. actives 0.036% (n = 360,000); in the data active means potentiation above about 30%
Target sequence (P21728 whole entry, looked up): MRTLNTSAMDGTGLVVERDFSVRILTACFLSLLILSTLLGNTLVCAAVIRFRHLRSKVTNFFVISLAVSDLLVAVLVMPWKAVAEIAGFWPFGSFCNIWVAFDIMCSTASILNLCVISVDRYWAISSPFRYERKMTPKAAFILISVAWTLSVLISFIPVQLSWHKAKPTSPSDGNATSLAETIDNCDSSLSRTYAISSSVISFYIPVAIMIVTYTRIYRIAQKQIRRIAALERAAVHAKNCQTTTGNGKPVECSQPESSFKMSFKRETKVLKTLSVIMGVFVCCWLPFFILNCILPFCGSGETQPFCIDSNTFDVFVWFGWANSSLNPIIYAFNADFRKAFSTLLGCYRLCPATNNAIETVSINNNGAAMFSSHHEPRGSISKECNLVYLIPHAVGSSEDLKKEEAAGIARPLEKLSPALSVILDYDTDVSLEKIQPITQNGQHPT
D1 antagonist: antagonists of human D1 dopamine receptor; AID 504652; actives 3.2% (n = 360,000); HEK293 TREx D1 cells, calcium flux, dopamine EC80; stronger effect = lower value; activity change, negative = inhibition, % at 10 µM; P21728; in the data active means activity change below about -30%
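Compound effects on dopamine-evoked calcium signalling were measured in tetracycline-induced HEK293 Trex D1 cells. Dopamine at EC80 followed a 180 s compound pre-read, and fluorescence was tracked kinetically for 180 s more.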
D1 ag: agonists of human D1 dopamine receptor; HEK293 T-REx D1 cells, calcium flux, agonist mode; P21728; activation, % at 2 µM; actives 1% (n = 360,000); in the data active means activation above about 30%
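Inducible HEK293 T-REx D1 cells, force-coupled to calcium signalling, were plated at 4000 cells/well with tetracycline and held overnight at 30 C. After no-wash calcium dye loading, compound-evoked calcium rise over 180 s flagged agonists.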
D3 antag: antagonists of human D3 dopamine receptor; P35462; D3R cells, DiscoveRx beta-arrestin luminescence, antagonist mode; stronger effect = lower value; max response, negative = inhibition, %; actives 2.5% (n = 360,000); in the data active means max response below about -50%; inconclusive means no clear call, values can overlap the other calls
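Cells plated overnight at 1500 cells/well, then exposed to library compounds with dopamine controls for 90 minutes at 37 degrees C. DiscoveRx reagent added for 30–60 minutes at room temperature; luminescence read, quantitative HTS format.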
Each line names hits and unclear results; the compound was inactive in the other large screens. Sampled rows, rich in hits. Any-hit rate of the full collection: about 6.1%.

CCCN(CCC)c1c([N+](=O)[O-])cc(S(N)(=O)=O)cc1[N+](=O)[O-]	none (no result: D1 PAM, D1 antagonist, D1 ag, D3 antag)
CN1CC[C@]23c4c5ccc(O)c4O[C@H]2[C@@H](O)C=C[C@H]3[C@H]1C5	none (no result: D1 PAM, D1 antagonist, D1 ag, D3 antag)
O=C1NC(=O)C(=Cc2ccc(Oc3ccc([N+](=O)[O-])cc3)cc2)C(=O)N1	D1 antagonist -36
CS(=O)(=O)N1CCCC(C(=O)N2CCC3(CC2)OCCO3)C1 (stereo not given)	D1 antagonist -34
C[N+]1(CC2COC(c3ccco3)O2)CCCCC1 (stereo not given)	D1 antagonist -33
Clc1ccc(CCC(Cn2ccnc2)Sc2c(Cl)cccc2Cl)cc1 (stereo not given)	D1 antagonist -54, D1 ag 46
c1ccc(CN2CCc3nc4ccccc4cc3C2)cc1	D3 ag 60
Clc1ccc2c(c1)C(c1ccccc1Cl)=NCc1nnc(N3CCN(CCOc4ccccc4)CC3)n1-2	D3 ag 54, D1 ag 39
C[N+]1(C)CCCCC1COC(=O)C(O)(c1ccccc1)c1ccccc1 (stereo not given)	none (no result: D1 PAM, D1 antagonist, D1 ag, D3 antag)
CC1=NCCc2c1[nH]c1cc(O)ccc21	D1 ag 405
O=C(Cn1nc(-c2ccc(Cl)cc2)ccc1=O)N1CCC2(CC1)OCCO2	D1 antagonist -35
Cc1c(C=O)c2ccccc2n1Cc1ccccc1	none
CC(Cc1ccc(O)cc1)NCC(O)c1cc(O)cc(O)c1 (stereo not given)	D1 antagonist -31 (no result: D3 ag, D1 PAM, D1 ag, D3 antag)
COC(=O)C1=C(c2ccc(OCc3ccccc3)cc2)C[C@@H]2CC[C@H]1N2C(=O)NCCN1CCOCC1	none (no result: D1 PAM, D1 antagonist, D1 ag)
Cc1oc(-c2ccc(Cl)cc2)nc1CN1C(=O)CN=C(c2ccccc2)c2ccccc21	none (no result: D3 antag)
O=C(c1ccc2c3c(cccc13)CC2)C1CCCN(CC2CC2)C1 (stereo not given)	D3 antag -81
O=C(Nc1ccc(Br)cc1)c1cc(Br)cc(Br)c1O	none (no result: D1 PAM, D1 antagonist, D1 ag, D3 antag)
O=c1c2ccccc2nc(/C=C/c2ccccc2O)n1-c1ccc(Br)cc1	none (no result: D3 antag)
C[C@H]1[C@@H]2Cc3ccc(O)cc3[C@@]1(C)CCN2C	none (no result: D1 PAM, D1 antagonist, D1 ag, D3 antag)
Nc1cc(N2CCNCC2)c([N+](=O)[O-])cc1Cl	D1 antagonist -42
COC(=O)[C@@H]1[C@@H](C(=O)OC)C2(c3ccccc3-c3ccccc32)N(c2ccc(Cl)cc2)N1C#N	D3 antag -76
COC(=O)C1=C(c2ccc(F)cc2F)C[C@@H]2CC[C@H]1N2C(=O)N1CCCC1	none
c1ccc(CCCN2CCN(CCOC(c3ccccc3)c3ccccc3)CC2)cc1	D3 antag -76 (no result: D1 PAM, D1 antagonist, D1 ag)
COC1=CC=C2[C@H]3Cc4ccc(OC)c5c4[C@@]2(CCN3C)[C@H]1O5	D3 antag -66
O=CC=O	none (no result: D1 PAM, D1 antagonist, D1 ag, D3 antag)
CC(C)(O)[C@@H]1[C@H]2OC(=O)[C@@H]1[C@]1(O)C[C@H]3O[C@]34C(=O)O[C@H]2[C@]14C	none (no result: D1 PAM, D1 antagonist, D1 ag, D3 antag)
CCOc1ccc(C2C(C#N)=C(N)Oc3c2c(=O)oc2ccccc32)cc1 (stereo not given)	none
COC(=O)C[C@]1(C(=O)OC)CN(C#N)N(c2ccc(Cl)cc2)C12c1ccccc1-c1ccccc12	D3 antag -74
CC(C)N1CC=C(c2c[nH]c3ccccc23)CC1	D3 antag -58
O=Cc1ccco1	none (no result: D1 PAM, D1 antagonist, D1 ag, D3 antag)
Cc1ccc(NC(=O)CN2C(=O)CN=C(c3ccccc3)c3ccccc32)cc1Cl	none (no result: D3 antag)
CCCCCCC(=O)O[C@H]1CC[C@H]2[C@@H]3CC[C@H]4CC(=O)C=C(C)[C@]4(C)[C@H]3CC[C@]12C	none (no result: D1 PAM, D1 antagonist, D1 ag, D3 antag)
CCOC(=O)/C=C(C)/C=C/C[C@@H](C)CCCC(C)C	none (no result: D1 PAM, D1 antagonist, D1 ag, D3 antag)
COc1ccc(CN2CCN(c3ccccc3)CC2)c(C)c1C	D3 antag -75
Brc1cc2c(cc1CN1CCN(c3ccccc3)CC1)OCCO2	D3 antag -73
COc1cc(C)c(CNCCc2c[nH]c3ccccc23)cc1C	none
O=C(c1ccc2c(c1)OCO2)C1CCCN(Cc2ccc(F)c(F)c2)C1 (stereo not given)	D1 antagonist -34, D3 antag -52
Brc1ccc2c(c1)C(OC1CN3CCC1CC3)c1ccccc1CS2 (stereo not given)	D1 antagonist -36, D3 antag inconclusive
CCCC12CN3CC(C)(CN(C1)C3c1c(C)[nH]c(=O)[nH]c1=O)C2=O (stereo not given)	none (no result: D3 antag)
CCOc1ccccc1N1C(=O)NC(=O)/C(=C/c2ccc3c4c(cccc24)CC3)C1=O	D3 antag -52
CC(C)(C)c1ccc(O)c(CN2CCN(c3ccccc3)CC2)c1	D3 antag -71
Fc1ccc(C(OCCN2CCCC2)c2ccc(F)cc2)cc1	D3 antag -61
S=C=Nc1cccc(C2(N3CCCCC3)CCCCC2)c1	D3 ag 84, D1 antagonist -91
CNC1(c2ccccc2Cl)CCCCC1=O (stereo not given)	none (no result: D1 PAM, D1 antagonist, D1 ag)
CC(=O)c1ccc(OC(=O)N(C)c2ccccc2)cc1	none
CC1(C)S[C@@H]2[C@H](N3C(=O)C(c4ccccc4)NC3(C)C)C(=O)N2[C@H]1C(=O)O (stereo not given in full)	none (no result: D1 PAM, D1 antagonist, D1 ag, D3 antag)
NC(N)=Nc1ccc2[nH]c3c(c2c1)C[C@@]1(O)[C@H]2Cc4ccc(O)c5c4[C@@]1(CCN2CC1CC1)[C@H]3O5	D3 antag -61
Fc1ccccc1CNC1CN2CCC1CC2 (stereo not given)	none
CN1CCN(c2csc3ccc(F)cc3c2=O)CC1	none (no result: D3 antag)
CCO/N=C(\CC)C1=C(O)CC(c2c(C)cc(C)cc2C)CC1=O (stereo not given)	none (no result: D1 PAM, D1 antagonist, D1 ag, D3 antag)
COc1cccc(N2C(=O)/C(=C/c3ccc(C)o3)C(=O)NC2=S)c1	none
COc1ccc(NC(C)=O)cc1NC(=O)c1cccn(Cc2ccccc2)c1=O	none (no result: D3 antag)
COP(=S)(OC)Oc1ccc(S(N)(=O)=O)cc1	none (no result: D1 PAM, D1 antagonist, D1 ag, D3 antag)
C=C1C(O)[C@@H]2O[C@]3(CC[C@H](/C=C/C(C)[C@@H]4CC(C)=CC5(O[C@H](C[C@@](C)(O)C(=O)O)CCC5O)O4)O3)CC[C@H]2O[C@@H]1C(O)CC(C)[C@H]1OC2(CCCCO2)CCC1C (stereo not given in full)	D3 antag -132 (no result: D1 PAM, D1 antagonist, D1 ag)
CCN(CC)CCCOC(=O)C(OC(C)C)(c1ccccc1)c1ccccc1	D3 antag -101
O=S1(=O)N(Cc2ccccc2)CCCN1Cc1ccc(F)cc1Cl	D1 antagonist -44 (no result: D3 antag)
O=C(CCl)c1ccc(Oc2ccc(C(=O)CCl)cc2)cc1	none (no result: D1 PAM, D1 antagonist, D1 ag, D3 antag)
O=S1(=O)N(Cc2ccccc2Cl)CCCN1Cc1ccccc1Cl	none (no result: D3 antag)
CCN(CC)c1ccc(C=C2C(=O)N(C)C(=S)N(C)C2=O)o1	D1 ag 50
Nc1ccc(CCN2CCCC2)cc1	none
O=C(c1ccc(CS(=O)(=O)c2ccccc2)o1)N1CCC2(CC1)OCCO2	D3 ag 34
O=c1[nH]c(=O)n(C2CCCCCC2)c(O)c1C=NCC1CCCO1 (stereo not given)	D3 antag -51

Source: PubChem (National Center for Advancing Translational Sciences (NCATS))
